DT40 TDP1 no CPT: qHTS for Inhibitors of human tyrosyl-DNA phosphodiesterase 1 (TDP1): qHTS in cells in absence of CPT | actives 15% (n = 420,000) | DT40 Tdp1-/- hTDP1 cells, no CPT, ATP luminescence, 48 h | AID 686978, 2013 | Potency, µM (top dose mostly 46.2 µM), without a hit: at the highest dose activity change, negative = growth inhibition, actives largely listed as inhibitors; also: nearly all actives have a fitted effect of over 55% in size
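Luminescent ATP content (CellTiter-Glo) served as the growth readout. Knockout chicken DT40 cells expressing human TDP1 were exposed to compounds without camptothecin for a minimum 48 hr at 37 °C.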
TDP1 cell CPT: DT40-hTDP1 cell growth loss with CPT | actives 12% (n = 420,000) | chicken DT40 Tdp1-/-;hTDP1 cells + 20 nM CPT, ATP luminescence, 48 h | AID 686979 | Potency, µM (top dose mostly 46.2 µM), for inactives: at the top dose activity change, negative = growth inhibition, actives largely listed as inhibitors; also: nearly all actives have a fitted effect of over 55% in size
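Chicken DT40 Tdp1-/- cells complemented with human TDP1, 400 cells/well, exposed to compounds plus 20 nM camptothecin for at least 48 h at 37 C; viability read as ATP content by CellTiter-Glo luminescence.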
Gal4-VP16 FLuc: counter-screen for ROR gamma inhibitors: Gal4-VP16 reporter; Drosophila S2 Gal4-VP16 UAS-luciferase, luminescence, 20 h; Potency, µM (series often up to 53.6 µM), without a hit: at the top dose activity, negative = inhibition, hits mostly inhibitors; actives 3.5% (n = 310,000); AID 2546;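 also: Gal4-VP16 expression switched on by copper sulfate through the metallothionein promoter; nearly all actives have a fitted effect of over 50% in size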
TDP1 block: blocks human tyrosyl-DNA phosphodiesterase 1; Q9NUW8; recombinant TDP1, AlphaScreen DNA substrate cleavage; Potency, µM (series often up to 130 µM), inactives show top-dose activity change, negative = inhibition, hits mostly inhibitors; actives 0.28% (n = 350,000); AID 485290; also: nearly all actives have a fitted effect of over 40% in size
Target sequence (Q9NUW8 whole entry, looked up): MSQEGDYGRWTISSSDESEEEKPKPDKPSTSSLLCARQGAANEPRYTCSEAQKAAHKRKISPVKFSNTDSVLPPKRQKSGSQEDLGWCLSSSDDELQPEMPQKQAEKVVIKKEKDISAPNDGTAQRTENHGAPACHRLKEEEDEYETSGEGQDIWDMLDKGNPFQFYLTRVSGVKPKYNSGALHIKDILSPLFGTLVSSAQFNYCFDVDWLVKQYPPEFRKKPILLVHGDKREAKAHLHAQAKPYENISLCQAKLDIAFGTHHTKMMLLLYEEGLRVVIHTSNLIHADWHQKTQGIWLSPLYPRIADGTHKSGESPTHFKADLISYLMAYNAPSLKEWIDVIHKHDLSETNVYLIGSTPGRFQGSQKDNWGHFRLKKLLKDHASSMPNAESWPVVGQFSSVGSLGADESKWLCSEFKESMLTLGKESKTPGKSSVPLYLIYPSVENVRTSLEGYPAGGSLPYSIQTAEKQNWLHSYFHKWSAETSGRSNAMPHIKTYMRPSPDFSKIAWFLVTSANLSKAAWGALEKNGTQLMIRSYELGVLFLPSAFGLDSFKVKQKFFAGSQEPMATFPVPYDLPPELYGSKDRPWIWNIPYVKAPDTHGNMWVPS
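Signal: AlphaScreen proximity between streptavidin donor and anti-FITC acceptor beads on intact substrate. Reaction: Tdp1 1 nM, substrate 15 nM final, 5 min RT after 15 min compound preincubation.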
RORgamma inh: inhibitors of mouse ROR gamma transcriptional activity. Drosophila S2 Gal4-RORgamma UAS-luciferase reporter, 20 h. AID 2551. Potency, µM (series often up to 53.6 µM), inactives show at the highest dose activity change, negative = inhibition, hits mostly inhibitors. P51450. actives 5.4% (n = 310,000); also: nearly all actives have a fitted effect of over 60% in size
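Drosophila S2 cells stably expressing Gal4-DBD/mouse RORγ fusion under metallothionein promoter plus UAS-luciferase; compound 1 h, then 700 uM CuSO4 induction for 20 h at ambient temperature; inhibition read as reduced luminescence.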
An asterisk follows results filed as active; u = inconclusive; x = not tested or not shown; [ ] = dose if it differs, or a comment. Compounds with a hit are over-represented: about 19% of the library has one in this group of screens. Calls follow the shape of the dose curve; as a rule, active = well fitted curve in the direction sought with a large enough effect; inconclusive = small, poorly fitted or top-dose-only effect, or another doubt; inactive = no such curve, though single readings can be large; an effect the other way counts as inactive or inconclusive. % is scaled to controls: 0 for no effect and ±100 for the full control effect; potency is read from the fitted curve at half-maximal effect.

SMILES	DT40 TDP1 no CPT	TDP1 cell CPT	Gal4-VP16 FLuc	TDP1 block	RORgamma inh
C1CN(CC23CC4CC(CC(C4)C2)C3)CCO1	16.4µM*	-21.1%	11.7%	4.4%	-11.0%
CC(C)(C)N1C(=O)[C@H]2[C@@H]3[C@H](O)C=CC(=O)[C@H]3CC[C@H]2C1=O	x	x	5.2%[10 µM]	7.9%[21 µM]	2.9%[10 µM]
CN(C(=O)COC(=O)c1ccccc1OCC(=O)Nc1ccc(Br)cc1)c1ccccc1	11.2µM*	u	x	x	x
Cc1[nH]nc(N=CC2=C(O)CC(c3ccco3)CC2=O)c1-c1ccc(Cl)cc1 (centres undefined)	-23.3%	u	20.7%	2.0%	2.6%
CCn1c2c(c3cc(C(=O)O)ccc31)CCCC2=O	25.9µM*	u	6.9%	0.0%	-3.8%
O=C(Cc1ccccc1[N+](=O)[O-])Nc1ccccc1C(=O)N1CCOCC1	0.1%	12.9%	-3.9%	0.0%	-30.3%
COc1ccccc1NC(=O)Nc1nc(C(C)(C)C)cs1	-22.9%	16.4µM*	13.6%	6.3%	27.6%
CSc1nc2sc3c(c2c(=O)n1-c1ccccc1)CCC(C(C)(C)C)C3 (centres undefined)	0.92µM*	u	x	x	x
Cc1cc(N/N=C/c2ccc(Cl)cc2Cl)nc(NCc2ccccc2)n1	7.31µM*	10.3µM*	u	-8.1%	u
COc1ccccc1C(=O)NCC(c1cccnc1)N1CCc2ccccc2C1 (centres undefined)	20.6µM*	23.1µM*	x	-1.3%	x
Cc1cccc(N2CCN(C(=O)c3ccc(NC(=O)C4CCCO4)cc3)CC2C)c1 (centres undefined)	-27.6%	-26.9%	9.8%	0.0%	-16.1%
CCOc1ccc(S(=O)(=O)NCCC(=O)NCC(c2ccc(OC)cc2)N2CCCC2)cc1 (centres undefined)	2.4%	-14.5%	x	1.7%	x
CCCCCCSc1ccc([C@H]2N[C@@](CC(C)C)(C(=O)OC)[C@H]3C(=O)N(C)C(=O)[C@@H]23)cc1OC	18.4µM*	u	x	x	x
CNc1ncnc2c1ncn2[C@@H]1O[C@H](CO)[C@@H](O)[C@@H]1O	x	x	11.8%[17 µM]	-1.5%[21 µM]	13.0%[16.9 µM]
CC(C)COc1ccc(C(=O)NCC2OCCc3ccccc32)cc1 (centres undefined)	14.6µM*	u	x	7.5%[12.3 µM]	x
CCNC(=O)NC(=O)COC(=O)CCCSc1nc2ccccc2[nH]1	-10.9%	-6.5%	-5.7%	10.5%	-0.9%
O=C(N/N=C/c1c[nH]c2ccccc12)c1ccncc1	-12.0%	31.4%	u	3.4%	u
COc1ccc(-c2[nH]ncc2CN(CC2CCC(=O)N2)C(C)C)cc1F (centres undefined)	u	u	-1.4%	1.2%	0.2%
CCCNc1ccc(-c2nc(-c3ccccn3)no2)cc1[N+](=O)[O-]	-15.5%	-4.9%	x	14.3%	x
CCc1ccc(-c2nc(CN3CCC(C(=O)N4CCN(c5ccccc5)CC4)CC3)c(C)o2)cc1	16.4µM*	u	-7.7%	8.8%	27.0%
N#CCNC(=O)c1cccn1-c1ncc(C(F)(F)F)cc1Cl	1.5%	2.4%	-1.4%	2.9%	-19.2%
Cn1cccc1-c1cc(C(=O)N2CCc3c([nH]c4ccccc34)C2c2ccccn2)[nH]n1 (centres undefined)	u	u	-3.5%	11.1%	1.5%
COc1ccc(C(=O)c2[nH]c(N)c(C(=O)NCCc3c[nH]c4ccccc34)c2-c2ccccc2Br)cc1	u	13µM*	x	x	x
CCOC(=O)C1CCN(C2=C(NS(=O)(=O)c3ccc(Br)cc3)C(=O)c3ccccc3C2=O)CC1	u	u	-0.1%	13.1%	-3.6%
CCc1noc(-c2ccc(NCc3ccccc3)c([N+](=O)[O-])c2)n1	18.4µM*	23.1µM*	x	5.7%	x
SMILES	DT40 TDP1 no CPT	TDP1 cell CPT	Gal4-VP16 FLuc	TDP1 block	RORgamma inh
O=C1N[C@@H](Cc2ccccc2)C(=O)N2CCC[C@@H]12	-6.6%	0.6%	-1.8%	x	-34.1%
CN(C)CCNC(C(=O)Nc1cc(Cl)cc(Cl)c1)c1ccccc1 (centres undefined)	u	u	-0.4%	2.6%	6.6%
O=c1cc(N2CCN(c3ccc(F)cc3)CC2)[nH]c(=O)n1Cc1ccc(F)cc1	8.2µM*	9.2µM*	19.8%	0.0%	-19.1%
Cc1ccc2nc(NCc3ccccc3)c3nncn3c2c1	-1.1%	8.3%	x	-2.0%	x
CCNC(=S)Nc1ccc(N(c2ccccc2)C(C)C)cc1	20.6µM*	25.9µM*	-1.9%	2.3%	-44.1%
Cc1ccc(NC(=O)Cn2c(-c3ccc(F)cc3)cnc2SCC(=O)Nc2c(C)cccc2C)cc1	11.6µM*	10.3µM*	u	1.2%	-26.6%
CCOc1ccc(/C=N/Nc2nc(=O)[nH]nc2C)cc1OC	8.5%	1.1%	-1.0%	2.7%	12.6µM*
COc1ccc(C(C)(NC(C)=O)c2nc(-c3ccncc3)cs2)cc1 (centres undefined)	-7.4%	-8.3%	x	x	x
COc1cc(NC(=O)c2ccc(N)nc2)cc(C(=O)Nc2cccc(C(F)(F)F)c2)c1	16.4µM*	u	-3.1%	-4.7%	11.1%
C=CCn1sc(=N)c(C#N)c1N	u	u	2.1%	2.3%	-16.5%
Cc1ccc(OCc2n[nH]c(=S)n2N)cc1C	0.0%	6.2%	4.3%	4.9%	7.94µM*
Cn1c(SCC(=O)NCCc2ccc(S(N)(=O)=O)cc2)nc2ccccc2c1=O	-7.4%	-3.4%	5.6%	5.4%	-33.3%
CC1(C)CC(=O)C(/C=N/n2c(C(F)(F)F)nc3ccccc3c2=O)=C(O)C1	u	16.4µM*	-21.7%	7.0%	-24.5%
Cc1ccc(C(=O)NCc2ccccc2)c(F)c1F	25.3%	-18.8%	-13.4%	0.0%	33.2%
CN(C(=O)CSc1nnc(-c2ccccc2F)o1)C1CCCCC1	1.2%	-4.3%	x	-0.5%	x
CCc1cccc(NC(=O)CCc2nc3cccnc3n2Cc2ccc(OC)cc2)c1	u	-16.3%	x	4.6%	x
Cc1ccc(Nc2nc(N)nc(CSC(=S)N3CCOCC3)n2)cc1	u	-3.8%	-1.3%	0.0%	9.2%
COc1ccc(S(=O)(=O)/C(C#N)=C/Nc2ccc(NC(C)=O)cc2)cc1	-1.5%	-0.2%	-4.0%	x	-17.5%
O=C1CCC(C(=O)OCc2nnc(-c3ccccc3)o2)=NN1	-3.3%	-7.1%	x	-10.9%[0.505 µM]	x
N/C(COc1cccc(C(F)(F)F)c1)=N\NC(=O)c1cccnc1Oc1ccccc1	u	u	1.26µM*	5.9%	0.501µM*
CCOc1ccc2ccccc2c1CNCCN1CCOCC1	-13.8%	-22.5%	1.5%	-6.7%	-36.4%
CN1C/C(=C\c2ccc(N3CCOCC3)cc2)C(=O)/C(=C/c2ccc(N3CCOCC3)cc2)C1	20.6µM*	u	15.1%	2.7%	u
